Our source for the growth inhibition values is PubChem BioAssay (NCI).

The panel holds about 79,000 compounds, 15% with a hit somewhere; the sample as a whole holds those more often. Unmarked numbers belong to inactive results. Calls of active or inactive are those of the source. No stated cut-off is given here; in the data, active means growth inhibition above about 70%; inactive means the rest.

The assay in a line: NCI Yeast Anticancer Drug Screen. Data for the bub3 strain (AID 167). As to conditions: S. cerevisiae bub3 mutant strain, at 50.0 µM, active compounds read high. The procedure: Growth inhibition of yeast strains with defined genetic alterations is measured as a screen for potential anti-cancer activity. Selected strains with alterations in DNA damage repair or cell cycle control were exposed to compounds and growth inhibition was measured relative to vehicle treated controls. The strain used in this assay is bub3
With `O=C(/C=C(\[O-])c1ccccc1)CCCCCCC(=O)/C=C(\[O-])c1ccccc1.O=C(/C=C(\[O-])c1ccccc1)CCCCCCC(=O)/C=C(\[O-])c1ccccc1.O=C(/C=C(\[O-])c1ccccc1)CCCCCCC(=O)/C=C(\[O-])c1ccccc1.[Nd+3].[Nd+3]`, the growth inhibition is 31.2%.
For `COc1cc(-c2nc(SC)nc3c2CCc2ccccc2-3)cc(OC)c1OC`, the growth inhibition is 4.35%.
On to `O=C1NC(N/N=C\C(O)C(O)C(O)C(O)CO)=N/C1=C\c1ccc(Cl)cc1` (stereo not given), for which the growth inhibition was 24.4%.
`CC1CC(C(=O)OC2OC(COC3OC(CO)C(OC4OC(C)C(O)C(O)C4O)C(O)C3O)C(O)C(O)C2O)C2CCC3(C)C(=CCC4(C)C3CCC3C(C)(CO)C(O)C(O)CC34C)C2C1C` (stereo not given): the growth inhibition is 77.8% (active).
The value for `CC1CC(=O)N(N(C)C)C2(C#N)C(=O)N=C(N)C12C#N` (stereo not given) was -4%; that for `O=c1c2ccccc2nc(-c2ccccc2)n1/N=C/c1ccccc1[N+](=O)[O-]` was 18.4%; that for `CN1C2CCC1CC(OC(=O)C(O)c1ccccc1)C2` (stereo not given) was -35.8%.
The value for `CCO/C=N\C1=C(C#N)SC2=N/C(=C\c3ccc(OC)cc3)C(=O)N21` was -2.1%.
In the case of `Cn1c2c(c3ccccc3c1=O)C(=O)c1ccccc1-2` it was 7.7%.
For `Cc1ccc(NC2=N/C(=C/c3ccccc3)C(Cl)=N2)cc1`, the growth inhibition was 14.3%.
The value for `O=C1NC(N/N=C\c2ccccc2)=N/C1=C/c1ccccc1` was -0.3%.
Turning to `CC(C)CCCC(C)[C@H]1CC[C@H]2[C@@H]3CC[C@H]4C[C@@H](CCC=C(c5cc(Cl)c(O)c(C(=O)O)c5)c5cc(Cl)c(O)c(C(=O)O)c5)CC[C@]4(C)[C@H]3CC[C@]12C` (stereo not given in full) (tested in a mixture with another compound), the growth inhibition was 10.7%.
Consider `C=CCNC1=C2C[C@@H](C)C[C@@H](OC)[C@@H](OC(=O)CCCN)[C@H](C)/C=C(\C)[C@@H](OC(N)=O)[C@H](OC)/C=C\C=C(/C)C(=O)NC(=CC1=O)C2=O`, for which the growth inhibition is 20.6%.
On to `COc1cc([C@H]2OC[C@@H]3C(c4cc(OC)c5c(c4)OCO5)OC[C@H]23)cc(OC)c1OC` (stereo not given in full), for which the growth inhibition was -1.35%.
With `CCOC(=O)c1cc(C)nc2c1c(=O)n(-c1ccccc1)c(=O)n2CCCCN1CCN(c2ncccn2)CC1`, the growth inhibition was -16.9%.
In the case of `CCC(=O)C(CC)c1cccc(OC)c1` (stereo not given) it was 9.55%; in that of `COC(=O)C1CCC(=O)N1CN(C(C)=O)c1cccc(O)c1` (stereo not given), -15.7%; in that of `CC(C)=CC(O)C/C(C)=C/CC/C(C)=C/CCC1(C)C(CCCO)/C(=C(/C)C=O)CCC1(C)O` (stereo not given), 4.6%.
Regarding `COc1ccc2nc(N/N=C/c3ccc(C)s3)cc(C)c2c1`, the growth inhibition is 0.7%.
The value for `O=C1c2ccccc2-c2c1c1ccccc1c(=O)n2CCO` was 51.9%; that for `Clc1ccc(C2C3COc4ccccc4C3=NN2c2ccccc2)cc1` (stereo not given) was -29.5%; that for `COc1cc2c(cc1C1COc3cc4occc4cc3C1=O)OCO2` (stereo not given) was -4.45%.
In the case of `CC(C)C1OC(N)=C(C#N)C1(C#N)C#N` (stereo not given) it was -19%; in that of `CSc1nc(Br)nc2ncn(C3CC(Oc4ccc(C)cc4)C(COc4ccc(C)cc4)O3)c12` (stereo not given), -3.15%; in that of `CCCCCCCCCCCCC/C=C/[C@H]1[C@@H](C(=O)OC)N1S(=O)c1ccc(C)cc1` (stereo not given in full), -10.5%.
With `COc1ccc2c(c1)N(C(C)=O)CN1C(=O)CCC21` (stereo not given), the growth inhibition was 6.85%.
Consider `CC1=CC(=O)c2ccc(C)cc2C1=O`, for which the growth inhibition is -0.4%.
The value for `CC(C)n1c2c([n+](C)c1/C=C/c1ccccc1)C(=O)c1ccccc1C2=O` was 50.4%; that for `COc1ccccc1-c1n[nH]c(-c2ccccc2O)n1` was 22.9%.
In the case of `C=C(C)C(=O)OC1CC2(C)OC(=CC2=O)C(C)CC2OC(=O)C(=C)C12` (stereo not given), the growth inhibition was 33.5%.
On to `COC(=O)/C(=N\NC(=S)NN)C(C(=O)OC)C(=O)C(=O)Nc1cccc(C(F)(F)F)c1` (stereo not given), for which the growth inhibition was -9.25%.
Turning to `CCCCCCCCCC(=O)CC(=O)c1c(O)cc(O)cc1O`, the growth inhibition was 31.8%.
The value for `COC(=O)c1ccc(NC(=O)O/N=C(\Cl)C(C)C)cc1` was 34.1%; that for `N#CC1(C#N)C2CCCCC23OC(=N)C1(C#N)C(c1ccco1)O3` (stereo not given) was -41.5%; that for `C=CC1=C(C)C2=NC1=CC1=NC(=C(CC)/C1=C\O)C=C1N=C3C(=C1C)C(=O)[C@H](C(=O)OC)C3=C1NC(=C2)[C@@H](C)[C@@H]1CCC(=O)O` was -4.35%.
In the case of `Cc1cc(S(=O)(=O)O)c(NC(=O)c2oc3cc(O)ccc3c(=O)c2C)cc1Cl` it was -8.35%.
As for `N#CCCOc1ccccc1`, the growth inhibition was -30.6%.
In the case of `C[C@@H]1C[C@@H]2OC(=O)[C@]3(C)[C@H]2[C@@H](OC3(C)O)[C@]2(C)C(=O)C=C[C@@H]12` (stereo not given in full) it was -48.6%.
`COc1cc(C)c2c(c1C=O)Oc1c(c(C)c(O)c3c1C(O)OC3=O)OC2=O` (stereo not given): the growth inhibition was -4.85%.
`Fc1ccc(Nc2nc(Cl)c3[nH]cnc3n2)cc1Cl`: the growth inhibition was 32.6%.
